Common to all, as to test: modulators of BK channel variants, profiling panel, selectivity assay, cell-based, U2OS BacMam, thallium flux, beta subunits (AID 1259406);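 further: initial slope of Thallos dye fluorescence rise after thallium is added; log ratio against the mean of 0.3% DMSO vehicle wells on the same plate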
One experiment has as its system F380Y. Conditions: at 30 µM.
For another experiment, the system named is F380Y/beta1. Conditions: at 30 µM.
The subject of the next experiment is F380Y/beta2Delta. Conditions: at 30 µM.
The test system of a further experiment is F380Y/beta4. Conditions: at 30 µM.
For experiment [1], the target named is Calcium-activated potassium channel subunit alpha-1 (Homo sapiens) + Leucine-rich repeat-containing protein 26 (Homo sapiens) (UniProt Q12791+Q2I0M4). Conditions: F380Y/Slo1WT/gamma1, at 30 µM.
Calcium-activated potassium channel subunit alpha-1 (Homo sapiens) + Leucine-rich repeat-containing protein 26 (Homo sapiens), sequence (Q2I0M4 whole entry, looked up, one chain of several): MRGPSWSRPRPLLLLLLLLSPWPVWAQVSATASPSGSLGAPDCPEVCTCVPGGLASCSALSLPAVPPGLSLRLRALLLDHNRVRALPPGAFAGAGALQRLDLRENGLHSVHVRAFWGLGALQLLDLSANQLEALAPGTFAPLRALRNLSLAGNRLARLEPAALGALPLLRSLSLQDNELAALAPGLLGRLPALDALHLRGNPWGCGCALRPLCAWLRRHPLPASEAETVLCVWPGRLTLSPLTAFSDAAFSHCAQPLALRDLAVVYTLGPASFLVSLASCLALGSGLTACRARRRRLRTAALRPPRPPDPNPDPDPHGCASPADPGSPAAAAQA
The next experiment has as its system R275C. Conditions: at 30 µM.
The subject of another experiment is R275C/beta1. Conditions: at 30 µM.
In a further experiment the test system is R275C/beta2Delta. Conditions: at 30 µM.
The test system of another experiment is R275C/beta4. Conditions: at 30 µM.
A further experiment has as its system R275C/Slo1WT/beta2. Conditions: at 30 µM.

Experimental findings from PubChem BioAssay are described below.

A number with no mark means an inactive call. Active and inactive are the calls of the source.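 How the source made its calls: active means thallium flux through the channel raised or lowered by more than 3 SD from vehicle-only wells, actives on both sides; inactive means the rest.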

With `N=c1c(C(N)=O)cc2c(=O)n3ccccc3nc2n1Cc1ccco1`, the log fold change Tl+ flux with F380Y is 0.0339; in the experiment on F380Y/beta1, -0.0185; in the experiment with F380Y/beta2Delta, 0.0123; in the experiment on F380Y/beta4, -0.019; in experiment [1], -0.0157; in the experiment with R275C, 0.0321. The log fold change Tl+ flux in the experiment with R275C/beta1 is -0.0587; with R275C/beta2Delta, -0.00823; in the experiment with R275C/beta4, -0.00879; in the experiment on R275C/Slo1WT/beta2, 0.0143.
Regarding `O=C(Nc1c(S(=O)(=O)c2ccccc2)csc1Br)c1ccccc1Cl`, the log fold change Tl+ flux in the experiment with F380Y was -0.0373; in the experiment on F380Y/beta1, 0.0138; in the experiment on F380Y/beta2Delta it was -0.0509; with F380Y/beta4 it was 0.0338; in experiment [1] it was 0.0104; in the experiment with R275C, -0.0217. Also, the log fold change Tl+ flux in the experiment with R275C/beta1 is 0.0155; in the experiment on R275C/beta2Delta it was -0.0307; in the experiment with R275C/beta4, 0.00756; in the experiment with R275C/Slo1WT/beta2, 0.0177.
As to `O=C(C(=NN=Cc1ccc2c(c1)OCO2)c1ccccc1)c1ccccc1`, the log fold change Tl+ flux is -0.0112 in the experiment on F380Y; -0.00905 in the experiment on F380Y/beta1; -0.0268 in the experiment on F380Y/beta2Delta; -0.0584 in the experiment with F380Y/beta4; -0.0678 in experiment [1]; -0.163 (active) with R275C. For the same compound, the log fold change Tl+ flux in the experiment on R275C/beta1 was -0.3 (active); with R275C/beta2Delta, 0.000499; in the experiment with R275C/beta4, -0.138 (active); with R275C/Slo1WT/beta2 it was -0.0825.
Take `CCOC(=O)c1ccc(-n2sccc2=O)cc1`: the log fold change Tl+ flux with F380Y was -0.0987; with F380Y/beta1, 0.078; in the experiment on F380Y/beta2Delta it was -0.0422; in the experiment on F380Y/beta4 it was -0.0664; in experiment [1] it was 0.0683; with R275C, 0.0277. In addition, the log fold change Tl+ flux in the experiment with R275C/beta1 was 0.179 (active); with R275C/beta2Delta, 0.113 (active); with R275C/beta4, 0.141 (active); with R275C/Slo1WT/beta2, 0.0482.
Consider `O=C(O)C(Cc1ccccc1[N+](=O)[O-])=NNc1ccccc1`, for which the log fold change Tl+ flux with F380Y was 0.0136; in the experiment on F380Y/beta1 it was 0.0239; in the experiment on F380Y/beta2Delta, 0.0162; with F380Y/beta4 it was 0.0888; in experiment [1] it was 0.0895; in the experiment on R275C it was 0.0387. Besides, the log fold change Tl+ flux in the experiment with R275C/beta1 was 0.0681; with R275C/beta2Delta it was 0.0201; in the experiment on R275C/beta4 it was 0.0231; in the experiment with R275C/Slo1WT/beta2, 0.00699.
Regarding `CC(C)=CC(C)=NNc1c([N+](=O)[O-])cc(C(F)(F)F)cc1[N+](=O)[O-]`, the log fold change Tl+ flux was 0.0422 in the experiment on F380Y; 0.0383 in the experiment with F380Y/beta1; 0.0202 in the experiment with F380Y/beta2Delta; 0.0221 with F380Y/beta4; -0.0328 in experiment [1]; 0.043 in the experiment with R275C. In addition, the log fold change Tl+ flux with R275C/beta1 was -0.0463; with R275C/beta2Delta, -0.0753; with R275C/beta4, -0.00952; in the experiment with R275C/Slo1WT/beta2 it was 0.0191.
For the compound `CC(C)C1COC(c2cccc(C3=NC(C(C)C)CO3)n2)=N1` (stereo not given), the log fold change Tl+ flux is -0.0154 in the experiment with F380Y; 0.0433 in the experiment on F380Y/beta1; 0.00332 in the experiment with F380Y/beta2Delta; 0.0308 with F380Y/beta4; 0.0138 in experiment [1]; -0.00894 with R275C. Further, the log fold change Tl+ flux with R275C/beta1 was 0.00883; with R275C/beta2Delta it was -0.00732; with R275C/beta4 it was -0.00827; with R275C/Slo1WT/beta2, 0.043.
As for `CCN1CCC(O)(C#Cc2ccccc2)CC1`, the log fold change Tl+ flux in the experiment on F380Y is -0.00462; with F380Y/beta1 it was 0.0157; with F380Y/beta2Delta, -0.0113; with F380Y/beta4, -0.0547; in experiment [1], 0.00398; in the experiment with R275C, -0.00643. Besides, the log fold change Tl+ flux with R275C/beta1 was 0.0179; with R275C/beta2Delta it was 0.0235; in the experiment on R275C/beta4, -0.01; with R275C/Slo1WT/beta2, 0.0236.
Take `O=C1c2cc(S(=O)(=O)O)ccc2CCC1S(=O)(=O)O` (stereo not given): the log fold change Tl+ flux with F380Y was 0.0577; in the experiment on F380Y/beta1 it was 0.132 (active); in the experiment with F380Y/beta2Delta it was 0.167 (active); in the experiment on F380Y/beta4, 0.0447; in [1] it was -0.0209; with R275C it was 0.0448. Besides, the log fold change Tl+ flux in the experiment with R275C/beta1 is 0.0433; with R275C/beta2Delta, 0.151 (active); in the experiment with R275C/beta4, 0.0299; in the experiment with R275C/Slo1WT/beta2 it was -0.0389.
For `Cc1ccc(C)n1N(C)c1ccc([N+](=O)[O-])cn1`, the log fold change Tl+ flux is -0.186 (active) in the experiment with F380Y; -0.0343 with F380Y/beta1; -0.0717 in the experiment with F380Y/beta2Delta; 0.0203 with F380Y/beta4; -0.0125 in experiment [1]; -0.0076 in the experiment on R275C. Further, the log fold change Tl+ flux in the experiment with R275C/beta1 was -0.0949; in the experiment with R275C/beta2Delta, -0.0509; in the experiment on R275C/beta4, 0.0498; in the experiment on R275C/Slo1WT/beta2, 0.00416.
Consider `Cc1cc(C)c2cc(C(=O)Nc3ccccc3SCc3cccc(Cl)c3F)[nH]c2c1`, for which the log fold change Tl+ flux in the experiment on F380Y is 0.0408; in the experiment on F380Y/beta1 it was 0.0143; with F380Y/beta2Delta, 0.00341; with F380Y/beta4 it was -0.00891; in experiment [1], -0.00142; with R275C it was 0.000963. In addition, the log fold change Tl+ flux with R275C/beta1 is 0.041; in the experiment on R275C/beta2Delta, 0.02; with R275C/beta4 it was 0.00151; in the experiment on R275C/Slo1WT/beta2, 0.025.
For `COc1ccc(CCN=Cc2ccccn2)cc1OC`, the log fold change Tl+ flux in the experiment on F380Y was -0.038; in the experiment on F380Y/beta1 it was 0.0306; with F380Y/beta2Delta it was 0.00295; in the experiment on F380Y/beta4 it was -0.00225; in [1], -0.032; with R275C it was -0.0485. The log fold change Tl+ flux in the experiment on R275C/beta1 was -0.0399; in the experiment on R275C/beta2Delta, -0.0772; in the experiment on R275C/beta4, -0.0204; in the experiment with R275C/Slo1WT/beta2, -0.00322.
On to `Cc1nn(S(=O)(=O)c2ccccc2)c(C)c1Oc1ccc(Cl)cc1`, for which the log fold change Tl+ flux in the experiment with F380Y was -0.154 (active); with F380Y/beta1, -0.178 (active); in the experiment on F380Y/beta2Delta, -0.15 (active); in the experiment with F380Y/beta4 it was -0.668 (active); in experiment [1], -0.342 (active); in the experiment on R275C, -0.199 (active). Moreover, the log fold change Tl+ flux is -0.214 (active) in the experiment with R275C/beta1, -0.0399 in the experiment on R275C/beta2Delta, -0.114 (active) with R275C/beta4 and -0.0715 in the experiment with R275C/Slo1WT/beta2.
On to `COc1cccc(N2CC(=O)N(NC(=O)NC3CCCCC3)CC2=O)c1`, for which the log fold change Tl+ flux with F380Y is -0.0108; in the experiment with F380Y/beta1 it was -0.0266; with F380Y/beta2Delta, -0.0355; with F380Y/beta4 it was -0.0285; in [1], 0.0234; in the experiment with R275C, 0.0133. The log fold change Tl+ flux in the experiment on R275C/beta1 was -0.0377; in the experiment on R275C/beta2Delta, -0.0493; in the experiment on R275C/beta4 it was -0.00116; in the experiment on R275C/Slo1WT/beta2, -0.0113.
